The supplement of paper PMC9694430
Where “and” joins values, the source holds several entries; their conditions need not be identical. Identical values can stand only once.

How the values were obtained:
Assay in all cases: thermal shift delta Tm vs DMSO control; higher = stronger stabilization (binding)
Conditions in all cases: 12.5 µM; protein concentration 2 µM
[1] = system: LOC_OS04G57630-cb004
Procedure, shortened: (§1)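 Rice kinase domain constructs were expressed in E. coli, purified, and tested by differential scanning fluorimetry with compound added in DMSO. Each well of a 96-well plate held 19.5 μl of 2 μM kinase in 100 mM potassium phosphate pH 7.5, 150 mM NaCl, 10% glycerol and 5 × SYPRO Orange, and fluorescence was read from 25°C to 95°C at 0.05°C/s. The melting temperature shift is the mean of triplicates, taken against protein with DMSO alone after Boltzmann fitting.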

[2] = system: LOC_OS05G07850-cb002
Procedure, shortened: as §1

[3] = system: LOC_OS05G16824-cb004
Procedure, shortened: as §1

[4] = system: LOC_OS05G28520-cb001
Procedure, shortened: as §1

[5] = system: LOC_OS05G30820-cb001
Procedure, shortened: as §1

[6] = system: LOC_OS05G43570-cb004
Procedure, shortened: as §1

[7] = system: LOC_OS06G16330-cb003
Chain of LOC_OS06G16330-cb003 (as listed by the source): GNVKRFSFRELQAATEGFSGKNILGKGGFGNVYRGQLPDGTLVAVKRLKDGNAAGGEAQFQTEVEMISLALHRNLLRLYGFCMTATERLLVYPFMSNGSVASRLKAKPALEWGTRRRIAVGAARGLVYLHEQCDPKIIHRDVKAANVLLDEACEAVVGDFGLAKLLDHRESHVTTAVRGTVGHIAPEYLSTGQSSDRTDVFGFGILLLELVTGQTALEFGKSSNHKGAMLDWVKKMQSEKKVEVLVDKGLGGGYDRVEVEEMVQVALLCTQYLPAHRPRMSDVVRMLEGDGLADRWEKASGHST
Procedure, shortened: as §1

[8] = system: T1, LOC_OS06G22820-cb001
T1 sequence (whole entry): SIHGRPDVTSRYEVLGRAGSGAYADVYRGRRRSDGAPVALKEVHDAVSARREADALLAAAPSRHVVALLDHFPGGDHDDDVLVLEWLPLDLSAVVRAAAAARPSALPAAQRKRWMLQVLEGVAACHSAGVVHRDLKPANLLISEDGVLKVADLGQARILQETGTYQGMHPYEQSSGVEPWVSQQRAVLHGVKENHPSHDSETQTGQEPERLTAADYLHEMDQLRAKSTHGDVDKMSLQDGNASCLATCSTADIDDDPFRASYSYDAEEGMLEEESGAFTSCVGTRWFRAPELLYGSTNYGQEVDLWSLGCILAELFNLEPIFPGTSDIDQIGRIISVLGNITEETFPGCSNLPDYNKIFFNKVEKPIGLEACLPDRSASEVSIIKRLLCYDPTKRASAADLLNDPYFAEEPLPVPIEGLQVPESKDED
Procedure, shortened: as §1

[9] = system: LOC_OS07G06570-cb004
Procedure, shortened: as §1

[10] = system: LOC_OS07G07230-cb001
Procedure, shortened: as §1

Compound | thermal shift delta Tm [1] | thermal shift delta Tm [2] | thermal shift delta Tm [3] | thermal shift delta Tm [4] | thermal shift delta Tm [5] | thermal shift delta Tm [6] | thermal shift delta Tm [7] | thermal shift delta Tm [8] | thermal shift delta Tm [9] | thermal shift delta Tm [10]
Cc1cnc(NC(=O)Nc2cc(Br)c(C)cc2OC[C@@H]2CNCCO2)cn1 | 0.36 °C | 3.74 °C | 5.41 °C | 0.03 °C | 0.41 °C | 0.24 °C | 0.75 °C | 0.22 °C | 0.46 °C | 0.19 °C
NC(=O)Nc1cc(-c2cccc(F)c2)sc1C(=O)N[C@H]1CCCNC1 | 3.39 °C | 11.9 °C | 10.8 °C | 0.35 °C | 1.33 °C | 1.05 °C | 9.93 °C | 0.87 °C | 1.07 °C | -0.31 °C
N#C/C(=C(/N)Sc1ccc(N)cc1)c1ccccc1C(F)(F)F | -0.02 °C | -0.43 °C | -2.13 °C | 0.13 °C | 0.55 °C | -0.02 °C | -0.1 °C | 0.8 °C | 0.09 °C | 0.16 °C
C[C@H](NC(=O)c1c(N)nn2cccnc12)c1cc2cccc(C#Cc3cnn(C)c3)c2c(=O)n1-c1ccccc1 | -0.07 °C | 0.09 °C | 2.93 °C | 0.27 °C | 0.07 °C | 0.11 °C | -0.63 °C | 0.3 °C | 1.69 °C | 0.62 °C
CN(c1ncccc1CNc1nc(Nc2ccc3c(c2)CC(=O)N3)ncc1C(F)(F)F)S(C)(=O)=O | 1.44 °C and 2.05 °C | 8.97 °C and 9.58 °C | 9.12 °C and 9.67 °C | 0.98 °C and 1.52 °C | 4.26 °C and 3.92 °C | 0.77 °C and 0.58 °C | 4.21 °C and 5.5 °C | -0.01 °C and -0.19 °C | 0.81 °C and 1.35 °C | 0.45 °C and 0.44 °C
CN1CCN(c2ccc(Nc3cc(-c4cccc(-n5ccc6cc(C7CC7)cc(F)c6c5=O)c4CO)cn(C)c3=O)nc2)CC1 | 0.45 °C | 2.96 °C | 0.67 °C | 0.6 °C | 0.63 °C | 0.46 °C | 0.74 °C | 0.59 °C | 1.21 °C | 0.61 °C
C1=N/C2=N/c3ccc(OCCN4CCCC4)c(c3)COC/C=C/COCc3cccc(c3)C(=C1)N2 [Pacritinib (SB1518)] | 4.36 °C | 12.8 °C | 7.5 °C | 3.33 °C | 0.55 °C | 0.68 °C | 10.1 °C | 0.41 °C | 1.64 °C | 0.85 °C
CN1CC(O)C2=C/C(=N/NC(N)=O)C(=O)C=C21 (stereo not given) [Carbazochrome] | -0.07 °C | 1.06 °C | -3.49 °C | -0.11 °C | 0.11 °C | 0.35 °C | 0.27 °C | 0.09 °C | 0.68 °C | 0.58 °C
Cc1ccc(C(=O)Nc2ccc(Oc3cc4cnn(C)c4cc3-c3cn[nH]c3)c(F)c2)c(=O)n1-c1ccc(F)cc1 | 1.06 °C | 12.9 °C | 0.64 °C | 0.91 °C | 0.24 °C | 1.08 °C | 5.02 °C | 1.28 °C | 1.37 °C | -0.23 °C
O=C1Nc2ccc(I)cc2/C1=C/c1cc(Br)c(O)c(Br)c1 | -0.66 °C | 7.59 °C | -3.03 °C | 2.07 °C | 1.54 °C | 0.73 °C | 1.63 °C | 0.94 °C | 1.22 °C | 1.47 °C
COc1cc2ncc(-c3ccccc3)nc2cc1OC [Tyrphostin AG 1296] | 0.05 °C | 5.59 °C | 2.99 °C | -0.06 °C | 0.8 °C | 0.08 °C | 2.24 °C | 0.24 °C | 1.65 °C | 0.83 °C
O=C(Nc1ccc(-c2ccnc(Nc3ccc(N4CCOCC4)cc3)n2)cc1)C1CCCN1 (stereo not given) | 0.39 °C | 8.89 °C | -1.75 °C | 0.58 °C | 0.48 °C | 0.34 °C | 2.94 °C | 0.34 °C | 1.36 °C | 0.39 °C
COc1cc2nccc(Oc3ccc(NC(=O)C4(C(=O)Nc5ccc(F)cc5)CC4)cc3)c2cc1OC [Cabozantinib malate (XL184)] | 0.66 °C | 10.2 °C | -1.18 °C | 1.86 °C | 0.41 °C | 0.69 °C | 1.53 °C | 0.93 °C | 1.5 °C | -0.02 °C
CC(C)c1c2cc(-c3ccnc(NC4CCC(NC5CCOCC5)CC4)n3)ccc2nn1C (stereo not given) | 1.43 °C | 6.4 °C | -6.14 °C | 0.56 °C | 0.45 °C | 0.57 °C | 3.01 °C | 0.19 °C | 1.62 °C | 0.55 °C
CC(C)CC(=O)Nc1n[nH]c2c1CN(C(=O)C1CCN(C)CC1)C2(C)C | 0.48 °C | 0.58 °C | 0.18 °C | 0.19 °C | 0.53 °C | 0.86 °C | -0.05 °C | 3.38 °C | 0.44 °C | 0.05 °C
CCCNC(=O)c1cn2ncnc(Nc3cc(C(=O)NC4CC4)ccc3C)c2c1C | 0.07 °C | 0.14 °C | -4.13 °C | 0.31 °C | 0.52 °C | 0.2 °C | -0.22 °C | 0.62 °C | 1.15 °C | 0.61 °C
CNC(=O)c1ccc(Nc2ncc(C(F)(F)F)c(NCc3nccnc3N(C)S(C)(=O)=O)n2)cc1 | 2.75 °C | 10.8 °C | 9.21 °C | 6.38 °C | 4.15 °C | 0.69 °C | 5.49 °C | 0.27 °C | 0.66 °C | 0.51 °C
Oc1cc(CNC(=S)/C=C/c2cc(O)c(O)c(Br)c2)cc(O)c1O | 0.49 °C | -1.85 °C | -0.73 °C | 0.47 °C | 0.99 °C | 1.46 °C | 0.61 °C | 2.08 °C | 3.05 °C | 0.45 °C
